Here are results for 5 compounds from PubChem BioAssay.

Calls of active or inactive are those of the source.

Experiment [1] relates to Wnt5a (protein binding on small-molecule microarray). In words: small molecules binding Wnt5a protein – biophysical, small-molecule microarray, 635/667 nm fluorescence, primary screen (AID 1142).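 Note: fluorescence read at 667 nm with signal to noise per printed feature.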 Conditions: 635 nm fluorescence, higher = more signal.
Experiment [2] can be described thus: ATP-based viability of Huh7 replicon cells – cell-based, CellTiter-Glo luminescence, basal, 48 h, cytotoxicity control for HCV replication inhibitor project, primary screen (AID 1143).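 Note: Huh7 hepatoma cells carrying a hepatitis C replication reporter with no stimulus; test concentration not given here.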 The settings on record: higher = more signal, called active from +8 up or from −8 down.
The nature of experiment [3]: basal CRE-LacZ reporter activity in PC12 – cell-based, unstimulated, primary screen (AID 1145). Conditions: no forskolin, luminescence, 4.5 h, higher = more signal, called active from +8 up or from −8 down.
Experiment [4] is described as follows: forskolin-driven CRE-LacZ activity in PC12 – cell-based, CRE-LacZ reporter, forskolin-stimulated, primary screen (AID 1146).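 Note: PC12 cells with 6xCRE LacZ reporter stimulated by forskolin 10 µM; beta-galactosidase reporter signal reflecting CREB driven transcription.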 Conditions: luminescence, 4.5 h, higher = more signal, called active from +8 up or from −8 down.
Experiment [5] addresses Streptavidin (Streptomyces avidinii) (UniProt P22629). As to the kind of experiment: compounds binding control protein streptavidin – biophysical, small-molecule microarray, 635/667 nm fluorescence, artefact control for SMM compound annotation, primary screen (AID 1147).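 Note: signal reflects streptavidin binding to arrayed compounds as a control protein.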 The settings on record: higher = more signal.
Experiment [6] is described as follows: probe aInhba binding on compound microarray – biochemical, small-molecule microarray, 635/667 nm fluorescence, primary screen (AID 1148).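 Note: score merges 667nm spot fluorescence with signal-to-noise for antibody binding to printed compounds.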 The settings on record: higher = more signal.
Experiment [7] concerns the target Torsin-1A (Homo sapiens) (UniProt O14656). As to the kind of experiment: TOR1A wild-type binding on microarray – cell lysate, small-molecule microarray, lysate, 635/667 nm, primary screen (AID 1149). The settings on record: COS7 hTOR1A-WT lysate, 635 nm fluorescence, higher = more signal.
For experiment [8] the target is unchanged. In words: torsin A mutant lysate binding on microarrays – cell lysate, small-molecule microarray, COS7 lysate, 635/667 nm fluorescence, primary screen (AID 1150).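 Note: score pools 667 nm emission and signal to noise measuring lysate protein binding.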 The settings on record: COS7 hTOR1A mutant lysate, 635 nm fluorescence, higher = more signal.
Experiment [9] has as its system Sonic hedgehog protein (Shh). In words: Sonic hedgehog microarray binding compounds – biochemical, small-molecule microarray, 635/667 nm fluorescence, primary screen (AID 1151).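 Note: Shh protein binding to compounds spotted on small-molecule microarray slides; score combines spot fluorescence intensity with signal-to-noise across triplicate slides.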 The settings on record: 635 nm fluorescence, higher = more signal.
Experiment [10] in a line: optical density shifts of acrAB sulA E. coli – strain DRC41, OD650, 48 h, E. coli filamentation inducer project, primary screen (AID 1152).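 Note: E. coli MC1000 strain DRC41 lacking acrAB efflux pump and sulA.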 Conditions: higher = more signal, called active from +8 up or from −8 down.
Experiment [11] can be described thus: probe aLefty1 binding on compound microarray – biochemical, small-molecule microarray, 635/667 nm fluorescence, primary screen (AID 1153).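 Note: score merges spot fluorescence with signal-to-noise ratio from the scanned slide images.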 The settings on record: higher = more signal.
The nature of experiment [12]: plasmodial surface anion channel blockers, osmotic lysis – cell-based, P. falciparum Indochina, OD700, 1 h, primary screen (AID 1154). Conditions: P. falciparum Indochina infected RBC osmotic lysis, higher = more signal, called active from +8 up or from −8 down.
The nature of experiment [13]: plasmodial surface anion channel blockers, osmotic lysis – cell-based, P. falciparum Indochina, OD700, 2 h, primary screen (AID 1155).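 Note: lysis reports solute entry through the parasite surface anion channel PSAC.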 The settings on record: P. falciparum Indochina infected erythrocytes, higher = more signal, called active from +8 up or from −8 down.
A short description of experiment [14]: changes in parasitized red cell lysis, either direction – P. falciparum Indochina, OD700, 3 h, PSAC antagonist project, primary screen (AID 1156). Conditions: P. falciparum-infected erythrocytes, osmotic lysis, higher = more signal, called active from +8 up or from −8 down.
The nature of experiment [15]: plasmodial surface anion channel blockers, osmotic lysis – cell-based, P. falciparum Indochina, OD700, 18 h, primary screen (AID 1157). Conditions: P. falciparum Indochina infected erythrocytes, osmotic lysis OD700, 18 h; higher = more signal, called active from +8 up or from −8 down.
A short description of experiment [16]: S6 kinase pathway phospho-S6 level changes – cell-based, A549, cytoblot, luminescence, serum-stimulated, primary screen (AID 1158).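 Note: serum-stimulated A549 lung adenocarcinoma cells; signal is phosphorylated S6 detected by cytoblot immunostaining with HRP secondary.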 Conditions: 5 h, higher = more signal.
Experiment [17] deals with NADPH oxidase 2 (Homo sapiens) (UniProt P04839). In words: compounds shifting NOX2 Amplex Red fluorescence – cell-based, HEK293-NOX2, PMA-stimulated, NOX inhibitor project, primary screen (AID 1159). Note: test concentration not given here. The settings on record: 45 min, higher = more signal, called active from +8 up or from −8 down.
NADPH oxidase 2 (Homo sapiens), sequence (P04839 whole entry, looked up): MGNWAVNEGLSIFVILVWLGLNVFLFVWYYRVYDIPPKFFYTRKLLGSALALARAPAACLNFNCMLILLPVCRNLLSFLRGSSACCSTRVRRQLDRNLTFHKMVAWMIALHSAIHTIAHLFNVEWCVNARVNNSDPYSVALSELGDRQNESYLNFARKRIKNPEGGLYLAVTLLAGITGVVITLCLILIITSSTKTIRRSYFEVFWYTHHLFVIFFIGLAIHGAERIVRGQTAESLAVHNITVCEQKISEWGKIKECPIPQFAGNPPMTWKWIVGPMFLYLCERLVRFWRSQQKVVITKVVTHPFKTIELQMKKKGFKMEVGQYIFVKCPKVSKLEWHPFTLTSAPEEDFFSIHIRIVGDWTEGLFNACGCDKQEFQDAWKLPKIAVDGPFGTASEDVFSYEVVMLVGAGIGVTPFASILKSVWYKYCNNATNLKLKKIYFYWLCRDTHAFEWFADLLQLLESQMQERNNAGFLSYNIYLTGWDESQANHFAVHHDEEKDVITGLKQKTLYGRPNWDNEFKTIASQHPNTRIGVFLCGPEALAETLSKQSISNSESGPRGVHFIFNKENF
Experiment [18] addresses NADPH oxidase 4 (Homo sapiens) (UniProt Q9NPH5). As to the kind of experiment: compounds shifting NOX4 Amplex Red fluorescence – cell-based, HEK293-NOX4, tetracycline-induced, NOX inhibitor project, primary screen (AID 1160). The settings on record: HEK293-NOX4, Amplex Red H2O2 fluorescence, 45 min; higher = more signal, called active from +8 up or from −8 down.
The target of experiment [19] is NADPH oxidase 5 (Homo sapiens) (UniProt Q96PH1). As to the kind of experiment: compounds shifting NOX5 Amplex Red fluorescence – cell-based, HEK293-NOX5, NOX inhibitor project, primary screen (AID 1161). The settings on record: HEK293-NOX5, ionomycin, 45 min, higher = more signal.
NADPH oxidase 5 (Homo sapiens), sequence (Q96PH1 whole entry, looked up): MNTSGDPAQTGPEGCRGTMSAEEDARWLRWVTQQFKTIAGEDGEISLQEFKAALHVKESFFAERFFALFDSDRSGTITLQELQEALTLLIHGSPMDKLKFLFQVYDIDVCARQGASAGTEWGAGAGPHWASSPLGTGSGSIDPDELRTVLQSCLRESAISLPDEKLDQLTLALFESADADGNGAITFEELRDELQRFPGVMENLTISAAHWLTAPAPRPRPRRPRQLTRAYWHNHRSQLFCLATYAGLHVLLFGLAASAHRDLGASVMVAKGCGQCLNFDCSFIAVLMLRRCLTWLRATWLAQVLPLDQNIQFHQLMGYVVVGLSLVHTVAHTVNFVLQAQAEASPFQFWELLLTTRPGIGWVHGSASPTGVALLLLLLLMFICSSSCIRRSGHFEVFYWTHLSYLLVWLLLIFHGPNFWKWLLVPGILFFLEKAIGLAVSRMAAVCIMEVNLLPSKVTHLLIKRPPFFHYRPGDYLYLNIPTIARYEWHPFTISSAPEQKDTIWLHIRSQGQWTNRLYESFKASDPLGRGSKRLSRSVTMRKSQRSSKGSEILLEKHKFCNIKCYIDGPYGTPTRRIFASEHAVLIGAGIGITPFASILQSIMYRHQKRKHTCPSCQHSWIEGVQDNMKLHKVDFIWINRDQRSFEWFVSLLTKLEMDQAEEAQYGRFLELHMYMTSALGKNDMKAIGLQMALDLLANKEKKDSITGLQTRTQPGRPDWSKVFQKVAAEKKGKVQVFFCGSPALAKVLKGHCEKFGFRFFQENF
The nature of experiment [20]: compound effects on lung adenocarcinoma cell viability – A549, calcein-AM fluorescence, 48 h, basal, profiling panel (AID 1162). Note: test concentration not given here. The settings on record: higher = more signal.

Streptavidin (Streptomyces avidinii), sequence (P22629 whole entry, looked up): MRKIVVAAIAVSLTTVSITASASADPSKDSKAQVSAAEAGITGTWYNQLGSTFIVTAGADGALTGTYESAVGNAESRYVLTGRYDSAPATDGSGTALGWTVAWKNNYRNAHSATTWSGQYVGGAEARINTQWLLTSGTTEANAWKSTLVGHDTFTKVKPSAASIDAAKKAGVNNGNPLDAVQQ
NADPH oxidase 4 (Homo sapiens), sequence (Q9NPH5 whole entry, looked up): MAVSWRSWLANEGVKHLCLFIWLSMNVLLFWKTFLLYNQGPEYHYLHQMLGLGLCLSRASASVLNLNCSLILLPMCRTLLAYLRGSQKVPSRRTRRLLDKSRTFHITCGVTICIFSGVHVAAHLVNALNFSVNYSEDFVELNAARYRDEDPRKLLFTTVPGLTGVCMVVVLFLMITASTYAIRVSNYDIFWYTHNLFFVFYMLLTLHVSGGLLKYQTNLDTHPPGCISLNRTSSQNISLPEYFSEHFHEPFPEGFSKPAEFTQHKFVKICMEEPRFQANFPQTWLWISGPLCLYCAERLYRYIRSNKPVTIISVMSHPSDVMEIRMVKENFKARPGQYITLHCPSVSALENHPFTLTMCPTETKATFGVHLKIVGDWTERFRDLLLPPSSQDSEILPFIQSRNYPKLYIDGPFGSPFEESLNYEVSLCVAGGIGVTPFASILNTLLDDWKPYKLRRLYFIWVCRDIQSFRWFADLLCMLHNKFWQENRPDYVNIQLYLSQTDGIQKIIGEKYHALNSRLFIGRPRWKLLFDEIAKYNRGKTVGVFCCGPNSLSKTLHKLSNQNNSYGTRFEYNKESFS
Torsin-1A (Homo sapiens), sequence (O14656 whole entry, looked up): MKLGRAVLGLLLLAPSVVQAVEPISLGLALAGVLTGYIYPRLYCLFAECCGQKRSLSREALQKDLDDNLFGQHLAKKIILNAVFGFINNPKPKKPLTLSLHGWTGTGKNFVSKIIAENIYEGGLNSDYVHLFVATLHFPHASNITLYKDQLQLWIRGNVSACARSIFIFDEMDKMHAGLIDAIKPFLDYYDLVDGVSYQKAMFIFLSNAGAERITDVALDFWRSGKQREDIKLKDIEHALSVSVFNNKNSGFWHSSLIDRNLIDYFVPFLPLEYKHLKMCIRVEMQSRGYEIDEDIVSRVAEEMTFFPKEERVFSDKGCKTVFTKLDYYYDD

Regarding `NC(=O)NCC#Cc1ccc2c(c1)[C@]1(C(=O)N2)[C@H](c2ccc(OCCO)cc2)N2[C@H](c3ccccc3)[C@H](c3ccccc3)OC(=O)[C@H]2[C@@H]1C(=O)Nc1nc2ccccc2s1`, the composite z-score in experiment [1] is 0.151; in experiment [5], 0.453; in experiment [6] it was 0.0253; with Torsin-1A (Homo sapiens) [7], -0.033; with Torsin-1A (Homo sapiens) [8] it was 0.254; in [9], 0.0186. Moreover, in experiment [11], the composite z-score amounted to 0.122. Moreover, the z-score in experiment [2] was -0.0246 (inactive); in experiment [3], -0.0246 (inactive); in experiment [4] it was 0.625 (inactive); in experiment [10], 2 (inactive); in experiment [12], 2.5 (inactive); in experiment [13], 2.06 (inactive). Moreover, the z-score is 1.53 (inactive) in experiment [14]; 1.33 (inactive) in experiment [15]; -0.199 in [16]; 1.43 (inactive) in experiment [17]; 0.57 (inactive) in experiment [18]; 1.16 in [19]. For the same compound, the z-score in [20] was 0.0942.
Regarding `COC(=O)C1=CC(c2ccc(CO)cc2)=CC(c2cccs2)N(C)C=C1C(=O)OC` (stereo not given), the composite z-score is -0.246 in [1]; 0.295 in experiment [5]; -0.0471 in experiment [6]; 0.503 with Torsin-1A (Homo sapiens) [7]; 0.634 with Torsin-1A (Homo sapiens) [8]; 0.335 in [9]. Also, the composite z-score in [11] was determined as 0.571. The z-score was -3.59 (inactive) in experiment [2]; -0.348 (inactive) in experiment [3]; -0.534 (inactive) in experiment [4]; 2.46 (inactive) in [10]; 6.76 (inactive) in experiment [12]; 0.0213 (inactive) in experiment [13]. Also, the z-score in experiment [14] was -0.64 (inactive); in experiment [15], -1.49 (inactive); in [16], 1.67; in [17], -1.48 (inactive); in experiment [18], -2.33 (inactive); in experiment [19], -1.44. Further, the z-score in experiment [20] is 0.126.
In the case of `CCN(CC)c1ccc(N2CC=CC34O[C@@H]5C=CCOC(=O)[C@@H]5[C@H]3C(=O)N(C(CO)C(C)C)[C@@H]4C2=O)cc1` (stereo not given in full), the composite z-score in [1] is -0.191; in experiment [5], -0.258; in experiment [6], -0.391; with Torsin-1A (Homo sapiens) [7], -0.156; with Torsin-1A (Homo sapiens) [8], -0.701; in [9] it was 0.0806. The same compound displayed a composite z-score in [11] of 0.189. The z-score in experiment [2] was -0.524 (inactive); in [3], 0.471 (inactive); in experiment [4], 0.6 (inactive); in experiment [10] it was 1.38 (inactive); in experiment [12], -0.185 (inactive); in [13] it was -0.262 (inactive). Besides, the z-score in experiment [14] is 1.21 (inactive); in experiment [15] it was 0.135 (inactive); in [16], -0.369; in experiment [17] it was 0.787 (inactive); in experiment [18], 0.196 (inactive); in experiment [19], 1.23. Besides, in experiment [20], the z-score was -0.0755.
For `CC(C)(C)OC(=O)CC[C@@]1(C(=O)N2CCOCC2)N=C(c2ccc(OCCCO)cc2)O[C@@H]1c1ccccc1`, the composite z-score in experiment [1] is 0.674; in experiment [5], 0.3; in experiment [6], 0.182; with Torsin-1A (Homo sapiens) [7] it was 1.38; with Torsin-1A (Homo sapiens) [8], 1.46; in [9] it was -0.0953. Further, the composite z-score in experiment [11] was 0.951. For the same compound, the z-score in experiment [2] was -1.77 (inactive); in experiment [3], 1.56 (inactive); in experiment [4], -0.257 (inactive); in experiment [10], 1.79 (inactive); in experiment [12], 20.8 (active); in experiment [13] it was 3.95 (inactive). Besides, the z-score was 0.794 (inactive) in experiment [14]; -0.73 (inactive) in [15]; 1.12 in experiment [16]; -0.261 (inactive) in experiment [17]; -0.961 (inactive) in experiment [18]; -0.0438 in experiment [19]. Besides, the z-score in experiment [20] was 0.343.
`COC(=O)C(CC#Cc1ccc2c(c1)[C@]1(C(=O)N2)[C@H](C(=O)O)[C@H]2C(=O)O[C@H](c3ccccc3)[C@H](c3ccccc3)N2[C@@H]1c1ccc(OCCO)cc1)C(=O)OC`: the composite z-score stood at 0.562 in [1]; 1.25 in experiment [5]; 0.0714 in experiment [6]; 0.734 in the experiment with Torsin-1A (Homo sapiens) [7]; 1.06 with Torsin-1A (Homo sapiens) [8]; 0.969 in [9]. Besides, the composite z-score in [11] was found to be 0.305. For the same compound, the z-score in experiment [2] is -2.27 (inactive); in [3] it was -0.258 (inactive); in experiment [4], -1.32 (inactive); in experiment [10], 3.78 (inactive); in [12], 10 (active); in experiment [13], 0.0825 (inactive). Besides, the z-score in [14] is 0.646 (inactive); in experiment [15], -2.18 (inactive); in experiment [16] it was 2.47; in experiment [17], 1.39 (inactive); in experiment [18] it was 0.164 (inactive); in experiment [19], 0.396. The z-score in experiment [20] was 2.54.
